Measurements taken from PubChem BioAssay AID504834 (National Center for Advancing Translational Sciences (NCATS), 2011).
Screen size: about 320,000 compounds; about 22,000 (6.9%) were called active. A call without a number means that no potency is given here. Another 27% or so got no clear call; they are omitted. Calls come from the whole dose curve; as a rule, active = well fitted inhibition curve with a large enough effect; inconclusive = small, poorly fitted or top-dose-only effect, or another doubt; inactive = no such curve, though single readings can be large or run the other way. This excerpt belongs to a sample that is enriched for actives.

Assay: Primary qHTS for delayed death inhibitors of the malarial parasite plastid, 96 hour incubation
Conditions: P. falciparum luciferase reporter growth; series mostly up to 28.7 µM
In short: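 Cell-based qHTS: luciferase-tagged P. falciparum in erythrocytes (2% hematocrit, 0.05% parasitemia final) incubated with compounds for 96 hours, 37 C, 5% CO2; luciferase detection reagent then added and luminescence measured.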
Potency is the fitted concentration of half-maximal effect.

Row | SMILES | Potency
1 | CCN(C(=O)c1cc([N+](=O)[O-])ccc1NCc1cccnc1)c1ccccc1 | inactive
2 | COc1ccccc1C(=O)Nc1ccc(OCC(=O)N2CCCCC2)cc1 | inactive
3 | COc1ccc(S(=O)(=O)N2CCOCC2)c(C)c1C | inactive
4 | CC(Oc1ccc(Br)cc1)C(=O)NC1CCCCCC1 (stereo not given) | inactive
5 | Cc1ccccc1CSCCNC(=O)c1ccc(Cl)c(S(=O)(=O)N2CCOCC2)c1 | 13.1 µM (active)
6 | CN(CC(=O)NNC(=O)CNC(=O)c1ccccc1Cl)S(=O)(=O)c1ccc(Cl)cc1 | inactive
7 | Cc1cccc(N(C)C(=O)c2cc(S(=O)(=O)N3CCCCC3)c[nH]2)c1 | inactive
8 | Cc1cc(NC(=O)CSc2nnc(-c3ccc(Cl)s3)o2)no1 | inactive
9 | COc1ccc(CCNS(=O)(=O)c2cc3c(cc2C)NC(=O)CO3)cc1OC | inactive
10 | CCOc1c(Nc2cccc(Cl)c2)c(=O)c1=O | 11.7 µM (active)
11 | O=C(NCc1ccco1)c1ccc(CS(=O)(=O)Cc2ccc(F)cc2)o1 | 8.28 µM (active)
12 | Cc1ccc(CSCC2Nc3ccc(C(=O)N4CCN(c5ccc(F)cc5)CC4)cc3NC2=O)cc1 (stereo not given) | inactive
13 | Cc1ccc(CNCc2ccc3c(c2)OCO3)c(C)c1 | inactive
14 | Cn1c(=O)c2c(n(Cc3ccccc3)c1=O)NC(=O)C2CC(=O)N1CCc2ccccc2C1 (stereo not given) | 11.7 µM (active)
15 | O=C(Nc1nnc(C2=COCCO2)o1)c1ccc([N+](=O)[O-])s1 | 11.7 µM (active)
16 | CC1(c2ccc(Cl)cc2Cl)NC(=O)N(CC(=O)Nc2cccnc2Cl)C1=O (stereo not given) | inactive
17 | Cc1cc(C)cc(NC(=O)N(C)Cc2ccccc2)c1 | inactive
18 | CCO[C@@H]1OC(C(=O)N2CCOCC2)=C[C@H](C)[C@H]1CCCO | inactive
19 | O=C(N/N=C/c1ccccn1)c1cccc(NC(=O)c2ccc(Cl)cc2)c1 | inactive
20 | O=C(NC1CCCCC1)N1CCc2[nH]c3ccccc3c2C1 | 8.28 µM (active)
21 | O=C(CN(CC1CCCO1)C(=O)CNS(=O)(=O)c1ccc(F)cc1)NCc1ccco1 (stereo not given) | inactive
22 | Nc1nc(SCC(=O)Nc2ccc(Cl)cc2C(F)(F)F)n[nH]1 | inactive
23 | CC(=O)c1c(C)[nH]c(C(=O)CN2C(=O)NC(C)(C)C2=O)c1C | inactive
24 | CCN1CCN(CCNC(=O)c2ccc3c(c2)NC(=O)/C(=C\c2ccc(OC)c(OC)c2)S3)CC1 | inactive
25 | COc1cc(NS(=O)(=O)c2ccc(NC(=S)NC(=O)c3ccc(Br)cc3)cc2)ncn1 | inactive

Row | SMILES | Potency
26 | O=C(O)C(c1ccccc1)N1C(=O)/C(=C\c2ccc(-c3cccc(Cl)c3)o2)SC1=S (stereo not given) | inactive
27 | CC1(C)Cc2cccc(OCC(=O)Nc3nccs3)c2O1 | inactive
28 | CCN1C(=O)/C(=C2/Sc3ccccc3N2CCCS(=O)(=O)O)SC1=S | inactive
29 | O=C(Cn1cc(C(=O)C2CC2)c2ccccc21)Nc1ccccc1Cl | inactive
30 | Cc1ccc(NC(=O)CSc2nnc(COc3ccccc3C)o2)cc1 | inactive
31 | COc1ccccc1N1CCN(C(=O)C2Cc3ccccc3CN2C(=O)c2ccco2)CC1 (stereo not given) | inactive
32 | O=C(CSc1ncn[nH]1)Nc1nc(-c2cccc([N+](=O)[O-])c2)cs1 | inactive
33 | CCC(CC)C(=O)Nc1c2c(nn1-c1ccc(C)cc1)CS(=O)(=O)C2 | inactive
34 | COc1ccccc1C(=O)NNC(=O)c1ccc(NC(=O)c2ccccc2)cc1 | inactive
35 | Cc1ccc2oc(=O)c3cnn(CC(=O)N4CCCCCC4)c3c2c1 | 9.28 µM (active)
36 | COc1ccc(Cn2c(=S)[nH]c3cc(C(=O)N4CCCCC4)ccc3c2=O)cc1 | inactive
37 | COCCn1c(N)c(NCc2ccccc2)c(=O)[nH]c1=O | inactive
38 | CCN1CCN(c2nc3c(c(=O)[nH]2)CCC3)CC1 | inactive
39 | CCCCCC1CC(COc2ccccc2)OC1=O (stereo not given) | inactive
40 | C[C@@H](NC(=O)OC(C)(C)C)c1nnc(S(=O)(=O)Cc2ccccc2)o1 | inactive
41 | COc1cc(OC)cc(-c2c(-c3ccc(F)cc3)c3cc(-c4ccc5cc[nH]c5c4)ccc3n2C)c1 | 5.22 µM (active)
42 | COc1ccc(Cl)cc1NS(=O)(=O)c1cccc(C(=O)NCC2CCCO2)c1 (stereo not given) | inactive
43 | Cc1c(S(=O)(=O)NCc2ccccc2)c(=O)n(C)c(=O)n1C | inactive
44 | CCN(CC)C(=O)CC(c1ccc2c(c1)OCO2)c1c(OC)cc(OC)c2c(-c3ccccc3)cc(=O)oc12 (stereo not given) | 11.7 µM (active)
45 | Cc1cc(N2CCN(Cc3ccc4c(c3)OCO4)CC2)n2ncnc2n1 | inactive
46 | O=C(Nc1ccccc1C(=O)Nc1ccncc1)c1ccc([N+](=O)[O-])cc1 | inactive
47 | COc1ccc(NC(=O)CSc2nc(SC)ns2)c(OC)c1 | inactive
48 | COc1cccc(CNC(=O)C2CCCN(c3ncnc4c3nc3n4CCCCC3)C2)c1 (stereo not given) | inactive
49 | Cn1ccc(=NC=C(C#N)C#N)c2ccccc21 | inactive
50 | CCOC(=O)c1cccc(NC(=O)CN2C(=O)C3CC=CCC3C2=O)c1 (stereo not given) | inactive

Row | SMILES | Potency
51 | CC[C@]1(O)C[C@@H]2CN(CCc3c([nH]c4ccccc34)[C@@](C(=O)OC)(c3cc4c(cc3OC)N(C)[C@H]3[C@@](O)(C(=O)OC)[C@H](OC(C)=O)[C@]5(CC)C=CCN6CC[C@]43[C@@H]65)C2)C1 | 0.147 µM (active)
52 | O=C(CNC(=O)Cc1ccccc1)N=Nc1c(O)[nH]c2ccc(Br)cc12 | inactive
53 | CC(C)CCNC(=O)c1cccnc1Sc1ccccc1 | inactive
54 | CCn1c(COc2ccccc2)nnc1SCC(=O)NCc1ccco1 | inactive
55 | O=C(C1=C[C@H](c2coc3ccccc3c2=O)C[C@H](OCc2ccc(CO)cc2)O1)N1CCOCC1 | inactive
56 | COc1cc(NS(=O)(=O)c2ccc(NC(=O)c3ccc([N+](=O)[O-])cc3)cc2)ncn1 | inactive
57 | Cc1cccc(Nc2nc3c(S(=O)(=O)c4ccccc4)nnn3c3ccccc23)c1C | 0.465 µM (active)
58 | COC(=O)C1=C(Nc2ccc(C)cc2)C=C(C)C(C(=O)OC)C1c1ccc(F)cc1 (stereo not given) | 11.7 µM (active)
59 | COc1ccc(C(=O)NCCn2nc(C)cc2C)cc1OC1CCN(C(C)=O)CC1 | inactive
60 | O=C(O)c1cnn2c(C(F)(F)F)cc(-c3ccccc3)nc12 | inactive
61 | CCCCNc1nc2c(c(=O)[nH]c(=O)n2C)n1CCOc1ccccc1 | inactive
62 | O=C(Nc1cccn(Cc2ccccc2Cl)c1=O)NC1CCCCC1 | inactive
63 | NC1=NN(c2cccc(C(=O)O)c2)C(=O)C1 | 13.1 µM (active)
64 | CCOC(=O)Cc1csc(NC(=O)CSc2nnc(-c3cccnc3)n2Cc2ccco2)n1 | inactive
65 | Cn1c(=O)[nH]c(=O)c2c1nc(CN1CCN(c3ccccc3F)CC1)n2CCc1ccccc1 | inactive
66 | COc1ccccc1C(CNC(=O)c1cccc(S(=O)(=O)Nc2ccc(F)cc2)c1)N(C)C (stereo not given) | 8.28 µM (active)
67 | Cc1ccccc1CSCCNC(=O)c1ccc(N(C)S(=O)(=O)c2ccccc2)cc1 | inactive
68 | O=C(/C=C/c1cccc(F)c1)NC1CC1 | inactive
69 | COc1ccccc1C(=O)Nc1ccc(OCc2nnc3c4ccccc4c(C)nn23)cc1 | 9.28 µM (active)
70 | CCCCC(NS(=O)(=O)c1ccc(C)cc1)C(=O)Oc1ccc2c3c(c(=O)oc2c1)CCC3 (stereo not given) | inactive
71 | C/C=C/c1ccc(OCCOc2ccc(C=O)cc2OC)c(OC)c1 | inactive
72 | NC(=O)N/N=C\c1cccs1 | inactive
73 | O=C(c1ccc2c(c1)OCO2)N1CCOCC1 | inactive
74 | COc1ccc(CCNS(=O)(=O)c2cccc3cccnc23)cc1OC | inactive
75 | CN(C)CCN(C(=O)CN1C(=O)c2ccccc2C1=O)c1nc2cc3c(cc2s1)OCCO3 | inactive

Row | SMILES | Potency
76 | CCOC(=O)CSc1ncc(-c2cccc(Cl)c2)cn1 | inactive
77 | COc1ccc(C2=NS(=O)(=O)N(C)C(C(=O)NC(C)c3ccccc3)=C2)cc1 (stereo not given) | inactive
78 | CC1(C(=O)NCCc2c[nH]c3ccccc23)C=CC2(CCCCC2)N1C(=O)c1ccccc1 (stereo not given) | 11.7 µM (active)
79 | Cc1cc(C)cc(NC(=O)CN2C(=O)c3ccccc3C2=O)c1 | inactive
80 | COc1cc(/C=N/N2CCN(c3ccccc3)CC2)ccc1OC(C)=O | inactive
81 | O=C(C1CC(=O)N(c2ccc(F)cc2)C1)N1CCN(c2ccccc2)CC1 (stereo not given) | inactive
82 | CC1(C)Cc2cccc(OCC(=O)N3CCN(c4ccc([N+](=O)[O-])cc4)CC3)c2O1 | 5.22 µM (active)
83 | COc1ccc(CNC(=O)C2CCN(S(=O)(=O)c3ccc(SC)cc3)CC2)cc1 | inactive
84 | CSC1=N/C(=C\c2ccc3c(c2)OCO3)C(=O)S1 | inactive
85 | CC(=O)c1c(C)oc2ccc(NS(=O)(=O)c3ccc(C(=O)O)cc3)cc12 | inactive
86 | Cc1cccc(N2CCN(S(=O)(=O)c3ccc(-c4cc(C)no4)s3)CC2C)c1 (stereo not given) | inactive
87 | S=C(NCC1COc2ccccc2O1)Nc1ccc(Br)cc1 (stereo not given) | inactive
88 | O=C(Nc1nnc(Cc2ccc(Cl)cc2)s1)c1ccncc1 | inactive
89 | CCCOc1ccc(Cc2c(O)nc(SC)[nH]c2=O)cc1C | inactive
90 | CC(=O)c1ccc(NC(=O)Nc2ccc([N+](=O)[O-])cc2C)cc1 | 9.28 µM (active)
91 | CC(CN1CCCCC1)c1ccccc1 (stereo not given) | inactive
92 | CCOC(=O)c1cc(NC(=O)c2ccc(Cl)cc2)c(=O)oc1-c1ccccc1 | inactive
93 | Cc1ccc(-c2noc(C3CCCN(C(=O)c4cccc(Cl)c4)C3)n2)o1 (stereo not given) | inactive
94 | O=C(Nc1ccccc1C(=O)NCC1CCCO1)c1ccccc1F (stereo not given) | inactive
95 | CN1CCN(S(=O)(=O)c2ccc(Nc3ccc(F)cc3)nc2)CC1 | inactive
96 | COCCNC(=O)c1ccc(N2CCC3(CC2)OCCO3)c([N+](=O)[O-])c1 | 14.7 µM (active)
97 | CC(=O)Nc1cccc(OCC(=O)/C=C2\N(C)c3ccccc3C2(C)C)c1 | 0.828 µM (active)
98 | COc1ccc(NC(=O)CCC(=O)Nc2cc(OC)c(NC(=O)c3ccco3)cc2OC)c(OC)c1 | inactive
99 | Cc1cccn2c(=O)c3cc(C(=O)NC4CCCCC4)sc3nc12 | inactive
100 | O=C1N[C@@H](Cc2ccccc2)C(=O)N2[C@H]1C[C@]1(Br)c3ccccc3N(S(=O)(=O)c3ccccc3)[C@H]21 | inactive
